Consider 86 molecules from PubChem BioAssay AID1851 (National Center for Advancing Translational Sciences (NCATS), 2009).

What is called AC50 is the concentration at which the activity in the assay is half-maximal.

Out of some 16,000 compounds screened, about 4,000 (25%) were called active. Inconclusive results (about 26%) are left out. The list is a sample of the results. Values without a mark were called inactive. Calls follow the shape of the dose curve; as a rule, active = well fitted curve in the direction sought with a large enough effect; inconclusive = small, poorly fitted or top-dose-only effect, or effect the other way; inactive = no such curve, though single readings can be large or run the other way. Square brackets hold non-standard residues; d marks the D form. Peptide text beside a SMILES is read from it.
% is scaled to controls: 0 for no effect and ±100 for the full control effect.

The target in the experiment is Cytochrome P450 2C9 (Homo sapiens) (UniProt P11712). Kind of experiment: Cytochrome panel assay with activity outcomes. The note with it: recombinant CYP, pro-luciferin dealkylation, luminescence, p450-cyp2c9; series mostly up to 57.1 µM; activity, negative = inhibition: at the top concentration.
Cytochrome P450 2C9 (Homo sapiens), sequence (P11712 whole entry, looked up): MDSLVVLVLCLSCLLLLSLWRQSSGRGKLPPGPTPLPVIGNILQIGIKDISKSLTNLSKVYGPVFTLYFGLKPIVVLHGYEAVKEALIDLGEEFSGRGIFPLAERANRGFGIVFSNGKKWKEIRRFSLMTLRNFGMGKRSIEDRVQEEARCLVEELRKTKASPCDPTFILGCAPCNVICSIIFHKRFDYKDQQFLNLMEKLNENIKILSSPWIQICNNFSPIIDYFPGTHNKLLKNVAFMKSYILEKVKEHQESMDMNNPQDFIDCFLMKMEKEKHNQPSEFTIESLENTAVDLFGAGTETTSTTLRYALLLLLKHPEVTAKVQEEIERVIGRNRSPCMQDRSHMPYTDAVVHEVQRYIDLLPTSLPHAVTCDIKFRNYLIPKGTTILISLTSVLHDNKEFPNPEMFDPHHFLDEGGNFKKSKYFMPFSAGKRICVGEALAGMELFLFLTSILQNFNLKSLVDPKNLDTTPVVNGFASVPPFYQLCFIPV
As for `COc1ccc(S(=O)(=O)N2CCN(CC(=O)Nc3cc(OC)cc(OC)c3)CC2)cc1`, the “activity, negative = inhibition” value is 19.8%.

With `[N-]=[N+]=Nc1ccc(C(=O)CSC[C@@H](NC(=O)CC[C@@H](N)C(=O)O)C(=O)NCC(=O)O)cc1`, the “activity, negative = inhibition” value was 15.4%.

Take `COCCN(C(=O)Nc1ccc(OC)cc1OC)C1CCN(C(C)=O)CC1`: the “activity, negative = inhibition” value is -16.3%.

Regarding `O=C(O)C[C@H]1OCC=C2C[N@@+]3([O-])CC[C@]45c6ccccc6N[C@@H]4[C@@H]1[C@H]2C[C@H]53`, the activity, negative = inhibition is 5.86% [at 11.4 µM].

Regarding `COC(=O)[C@@]1(Cc2ccc(F)cc2)[C@H]2c3cc(C(=O)N(C)C)n(Cc4ccc(C(F)(F)F)nc4)c3C[C@H]2CN1C(=O)c1ccccc1`, the AC50 is 25.1 µM (active).

On to `CCOc1ccc(CCNC(=O)CCCN2C(=O)c3ccccc3C2=O)cc1OCC`, for which the AC50 is 15.8 µM (active).

For `COc1ccccc1CCn1c(=O)c(-c2ccc(Cl)cc2)nc2cncnc21`, the AC50 is 3.98 µM (active).

Take `CC(C)Cn1c(-c2nn(C)cc2Cl)n[nH]c1=S`: the “activity, negative = inhibition” value was -14.2%.

As for `COc1ccccc1N1CCN(CCN(C(=O)C2CCCCC2)c2ccccn2)CC1`, the “activity, negative = inhibition” value is -3.2%.

As for `CCC/C=C(\CCC)C(NC(=O)c1ccc(C(=O)OC)cc1)c1ccc(C(=O)OC)cc1` (stereo unspecified), the AC50 is 2 µM (active).

As to `CCN(CC)S(=O)(=O)c1cc(C(=O)Nc2ccncc2)ccc1Cl`, the AC50 is 0.141 µM (active).

For `CC(C)[C@H](CO)Nc1nc(Nc2cc(N)cc(Cl)c2)c2ncn(C(C)C)c2n1`, the AC50 was 20 µM (active).

For the molecule `COC(=O)N1CCC2(CC1)CN(c1ccccn1)C2`, the “activity, negative = inhibition” value is 0.409%.

Regarding `Cc1ccc(CCN2CC(C(=O)NC3CCCC3)CC2=O)cc1` (stereo unspecified), the “activity, negative = inhibition” value was -15.5%.

Take `COC(=O)[C@@H]1[C@@H]2C[C@H]3c4[nH]c5ccccc5c4CCN3C[C@@H]2CC[C@@H]1OS(=O)(=O)O`: the activity, negative = inhibition was 7.13% [at 11.4 µM].

As to `C/C(CCN1CCCCc2nc(C)c(C)cc21)=N\OC[C@@H](O)COCc1ccco1`, the activity, negative = inhibition is -10.7% [at 11.4 µM].

Regarding `O=Nc1c(O)n(Cc2ccc(Cl)cc2)c2ccccc12`, the half-maximal activity concentration (AC50) is 1.26 µM (active).

With `Cc1cc2nc(-c3ccc(SCC(=O)N4CCc5ccccc54)nc3)[nH]c2cc1C`, the AC50 was 3.55 µM (active).

Consider `CSc1nc2ccccc2cc1/C=C(\C#N)c1ccc(Cl)cc1Cl`, for which the AC50 is 25.1 µM (active).

Turning to `O=C(CSC1=NCCN1)Nc1ccccc1`, the activity, negative = inhibition is 2.48% [at 11.4 µM].

For the molecule `O=C(NCc1ccccc1Cl)c1cnccn1`, the “activity, negative = inhibition” value was -20.1%.

As for `Fc1ccc(-c2csc(N3CCC(c4ccccc4)C3)n2)cc1` (stereo unspecified), the AC50 is 17.8 µM (active).

As to `Cn1c(COc2nnc(-c3ccc(Cl)cc3)c3ccccc23)nc2ccccc21`, the AC50 is 3.98 µM (active).

On to `Cc1ccc(NC(=S)N2CCN(CCN3C(=O)c4cccc5cccc(c45)C3=O)CC2)cc1`, for which the AC50 was 6.31 µM (active).

For `O=C(OCc1nc2ccccc2s1)c1ccc(Br)s1`, the AC50 was 4.47 µM (active).

For `N#Cc1cccc(NC(=O)N2CCCC3(CCN(C(=O)c4cnccn4)CC3)C2)c1`, the “activity, negative = inhibition” value was 3.77%.

As to `NC(N)=N/N=C\c1ccc(C2CCNCC2)cc1`, the activity, negative = inhibition is 2.7% [at 11.4 µM].

In the case of `CC(=O)c1cc(NC(=O)c2ccccc2)c(=O)oc1/C=C/N(C)C`, the “activity, negative = inhibition” value was -16.5%.

Take `Cn1cnc2c(NC3CCCC3)ncnc21`: the “activity, negative = inhibition” value is 1.38%.

For the molecule `O=c1c(-c2cccc(F)c2)nc2cncnc2n1Cc1ccccc1Cl`, the AC50 is 7.94 µM (active).

Regarding `COc1ccc(C(=O)N2CCC3(CC2)CN(C(=O)NC(C)C)C3)cc1`, the “activity, negative = inhibition” value is -3.69%.

As for `CCOc1c2ccc(C(=O)NCc3ccc4c(c3)OCO4)cc2nn1CC`, the concentration at half-maximal activity (AC50) was 14.1 µM (active).

On to `CN1CCN(C2CC(=O)N(Cc3ccc(N4CCCC4=O)cc3)C2=O)CC1` (stereo unspecified), for which the “activity, negative = inhibition” value is -21.9%.

With `Cc1ccc(NNS(=O)(=O)c2ccc(C)cc2)cc1`, the AC50 was 8.91 µM (active).

Regarding `O=C1C2C3C=CC(C2C(=O)N1CN1CCOCC1)C1C2C(=O)N(CN4CCOCC4)C(=O)C2C31` (stereo unspecified), the activity, negative = inhibition is -4.42% [at 11.4 µM].

As to `CC(C)CN1CCCC2(CCN(C(=O)c3cccc(F)c3)CC2)C1`, the “activity, negative = inhibition” value was -4.81%.

On to `N#Cc1c(-c2ccccc2)nc2n(c1=O)CCS2`, for which the “activity, negative = inhibition” value was -5.83%.

In the case of `C[C@@H]1O[C@H]2C3=C(C(=O)[C@H]4O[C@@H]4[C@H]3O)[C@@H]1[C@@H]1[C@@H](C)OC=C3[C@H](O)[C@H]4O[C@@H]4/C(=N\OCc4ccccc4)[C@]312`, the “activity, negative = inhibition” value is -27.9% [at 11.4 µM].

As for `CCOC(=O)C1=C(O)/C(=C\c2ccc(OC)c(OC)c2)N=C1C`, the “activity, negative = inhibition” value is 5.5%.

In the case of `COc1cccc(-c2nccc(NCc3cccnc3)n2)c1`, the activity, negative = inhibition was 0.577% [at 2.29 µM].

Regarding `CNCC[C@@H](Oc1ccccc1C)c1ccccc1`, the “activity, negative = inhibition” value was 1.68%.

Regarding `CCn1c(CC(=O)Nc2ccc(C)cc2)nnc1SCC(=O)NCCc1ccccc1`, the half-maximal activity concentration (AC50) was 15.8 µM (active).

For `COc1ccccc1CCn1c(=O)c(-c2cc(F)cc(F)c2)nc2cncnc21`, the AC50 was 1.58 µM (active).

For the molecule `CN(C/C=C\c1ccccc1)Cc1cccc2ccccc12`, the activity, negative = inhibition is -24.2% [at 25.6 µM].

On to `CC(Oc1ccc(Cl)cc1)C(=O)/C=C/N(C)C` (stereo unspecified), for which the AC50 was 12.6 µM (active).

Turning to `Cc1noc(NS(=O)(=O)c2ccc(N/C=C/C(=O)c3ccc4c(c3)OCO4)cc2)c1C`, the half-maximal activity concentration (AC50) is 12.6 µM (active).

Turning to `COc1ccccc1CNc1cc(-c2ccc(C(=O)N(C)C)cc2)ncn1`, the activity, negative = inhibition is 10% [at 2.29 µM].

Consider `C[N+](C)(CCCCCC[N+](C)(C)CCCN1C(=O)c2cccc3cccc(c23)C1=O)CCCN1C(=O)c2cccc3cccc(c23)C1=O`, for which the “activity, negative = inhibition” value is 10.1%.

Turning to `Cc1cc(F)ccc1S(=O)(=O)Nc1ccccc1C(=O)Nc1ccccc1N1CCOCC1`, the AC50 is 0.447 µM (active).

Take `O=C(O)C[C@@H](C(=O)O)C1c2ccccc2-c2ccccc21`: the activity, negative = inhibition is -12.1% [at 11.4 µM].

On to `FC(F)(F)c1ccccc1-c1nc(NC2CCNCC2)c2ccccc2n1`, for which the activity, negative = inhibition was 14.5% [at 2.29 µM].

In the case of `CCCCCCCCCCCCCCC[C@H](O)[C@H](N)CO`, the “activity, negative = inhibition” value was -10.3%.

With `CC(C)=NO[C@@H](C)c1cn([C@@H]2COC[C@@H]2O)nn1`, the activity, negative = inhibition was 11.5% [at 11.4 µM].

For the molecule `C=CCC(NCc1ccco1)c1ccc(OC)cc1` (stereo unspecified), the “activity, negative = inhibition” value was -46.1%.

As to `O=C(O)c1ccc(C(=O)c2ccccc2C(=O)O)cc1C(=O)O`, the activity, negative = inhibition was -6.86% [at 11.4 µM].

For the molecule `CC1(C)O[C@H]2[C@@H](O1)[C@@H](On1nnc3ccc(Cl)cc31)O[C@@H]2[C@@H]1COC(C)(C)O1`, the activity, negative = inhibition was -3.36% [at 11.4 µM].

On to `CC1=N/C(=C\c2ccc([N+](=O)[O-])cc2)C(=O)N1c1ccc(Cl)cc1`, for which the “activity, negative = inhibition” value is 4.62%.

With `O=C(O)c1ccccc1C(=O)NNc1ccc(Cl)cc1`, the “activity, negative = inhibition” value was -11.7%.

With `Cn1cc(-c2nc3cnc(N4CCNCC4)nc3n(Cc3ccc(F)cc3)c2=O)c2ccccc21`, the AC50 is 10 µM (active).

In the case of `CCOC(=O)c1c(C)nc2c(c1-c1ccccc1)C(=O)CCC2`, the AC50 is 17.8 µM (active).

For the molecule `O=C(O)CNC(=O)c1ccccc1O`, the activity, negative = inhibition is 1.11% [at 11.4 µM].

Take `O=c1c2ccccc2nnn1CSc1ccc2c(c1)OCCO2`: the AC50 was 7.94 µM (active).

As for `CC(=O)OC[C@@H]1O[C@@H](O/N=C2/C[C@@H](O)[C@@H](O)[C@@H]3[C@H]4C(=O)N(c5ccc(F)cc5F)C(=O)[C@@H]4CC[C@@H]23)[C@H](OC(C)=O)[C@H](OC(C)=O)[C@@H]1OC(C)=O`, the activity, negative = inhibition was 18.5% [at 11.4 µM].

`CCN(CC)C[C@@H](O)c1ccc2ccc3ccccc3c2c1`: the “activity, negative = inhibition” value was -3.91% [at 11.4 µM].

Take `Nc1nc(C(=O)O)c(N=Nc2ccccc2)c(=O)[nH]1`: the “activity, negative = inhibition” value was -0.919% [at 11.4 µM].

For the molecule `COc1ccc([N+](=O)[O-])cc1COc1ccc2c(-c3ccccc3)cc(=O)oc2c1`, the AC50 is 7.08 µM (active).

Consider `C[C@@H](N1CCOCC1)[C@@](O)(c1ccccc1)c1ccccn1`, for which the activity, negative = inhibition was 16.5% [at 11.4 µM].

`O=C(c1ccc(Cl)cc1)N1CCN(C(=O)c2ccco2)CC1`: the “activity, negative = inhibition” value was -19.8%.

Turning to `CSCC[C@H](C=O)NC(=O)[C@H](CC(C)C)NC(=O)[C@H](CC(C)C)NC(C)=O` (Ac-Leu-Leu-[dM]-aldehyde), the “activity, negative = inhibition” value is 11.9%.

Take `CC(C)=C[C@H]1[C@@H](C(=O)Oc2ccccc2C(C)C)C1(C)C`: the activity, negative = inhibition was -15.1% [at 11.4 µM].

`COC(=O)C(Cc1ccc(OC(=O)c2ccc(Cl)cc2)cc1)N1Cc2ccccc2C1=O` (stereo unspecified): the half-maximal activity concentration (AC50) was 3.16 µM (active).

For `Cc1noc(C)c1-c1nc(Nc2ccccc2)c2ccccc2n1`, the activity, negative = inhibition is 2.16% [at 2.29 µM].

`CCn1c(SCC(=O)Nc2nc3ccc(C)cc3s2)nc2c(c1=O)SC(C)C2` (stereo unspecified): the AC50 was 3.16 µM (active).

Consider `CC(C)CC1CC(=O)OC1(C)C(=O)CSc1nc2ccccc2s1` (stereo unspecified), for which the AC50 was 28.2 µM (active).

As for `CS(=O)(=O)N1CCC2(CCN(C(=O)Nc3cccc(F)c3)CC2)CC1`, the “activity, negative = inhibition” value is -4.47%.

For the molecule `CCSc1nnc(NC(=O)CSc2nc3c(cc2C#N)CCCC3)s1`, the half-maximal activity concentration (AC50) was 2.51 µM (active).

As to `COc1cccc(/C=N/n2nnc3c(cnn3-c3ccccc3)c2=O)c1`, the “activity, negative = inhibition” value is 1.29%.

As to `O=C(NC12CC3CC(CC(C3)C1)C2)N1CCN(c2nc(-c3ccccc3)cs2)CC1`, the AC50 is 12.6 µM (active).

Take `O=C(O)c1cc(=O)[nH]c(SCc2ccccc2)n1`: the activity, negative = inhibition is -7.95% [at 11.4 µM].

On to `Cc1ccc(CSc2nnc3c(n2)OC2(Nc4ccccc4-3)C(=O)Nc3ccc(F)cc32)cc1` (stereo unspecified), for which the AC50 is 8.91 µM (active).

For the molecule `O=C(COc1ccc(Br)cc1)Nc1ccc([N+](=O)[O-])cn1`, the “activity, negative = inhibition” value is -16.4%.

Consider `CCOC(=O)C(C)CC(C)C(=O)N1CCOCCN(C(=O)C(C)CC(C)C(=O)OCC)CCOCC1` (stereo unspecified), for which the “activity, negative = inhibition” value was -27.1%.

Take `O=C(CCNC(=O)Cn1cnc2ccccc2c1=O)NCC1COc2ccccc2O1` (stereo unspecified): the AC50 is 10 µM (active).

As for `O=C(NCC1CCC(C(=O)O)CC1)OCc1ccccc1` (stereo unspecified), the AC50 entry is “inactive”.

As to `OCCN=c1cc(-c2ccccc2)oc2ccc(Cl)cc12`, the AC50 is 2 µM (active).

For the molecule `O=C(N/N=C/c1ccc([N+](=O)[O-])o1)c1cc(-c2ccncc2)nc2ccccc12`, the AC50 is 0.891 µM (active).
